The campaign covered roughly 300,000 compounds. About 37,000 (12%) were called active. The full list was thinned out, with actives kept by preference. Unmarked numbers belong to inactive results. Rule as the data show it: active = max response mostly above about 13% (no sharp cut-off); inactive = mostly below about 14%.

This test in a line: Cycloheximide Counterscreen for Small Molecule Inhibitors of Shiga Toxin. Also: read at 38.3 µM for the half of the compounds with a filed dose; 0% is about no effect. The settings on record: cell reporter, cycloheximide protein synthesis inhibition counterscreen; stronger effect = higher value. (Counterscreens check selectivity or assay interference.)
Consider `COc1ccc(C2(O)C(=O)Nc3ccccc32)cc1` (stereo not given), for which the max response was -3.25%.
On to `CC(C)c1nnc(NC(=O)COC(=O)/C=C/c2ccc([N+](=O)[O-])cc2)s1`, for which the max response is -2.23%.
Consider `Cc1ccc(NC(=O)c2ccc(Oc3ncccn3)cc2)cc1`, for which the max response is 32.1% (active).
As to `CC(C)C(=O)Nc1ccc2oc(=O)ccc2c1`, the max response is -3.4%.
Then `O=C(NCc1ccco1)C1CCCN1S(=O)(=O)c1ccccc1C(F)(F)F` (stereo not given), with -2.95%.
The value for `O=C1CCCCN1CCCC(=O)N1CCCC(Nc2ccc(F)cc2)C1` (stereo not given) was 2.17%; that for `N#CC(=C1CCCC1)c1nc(-c2ccc(Cl)cc2)cs1` was 27.6%; that for `CC(=O)NC(Cc1c[nH]c2ccccc12)C(=O)NCCc1ccccc1` (stereo not given) was -4.02%.
Then `Cc1ccc(NC(=O)c2cc(-c3ccccc3O)n[nH]2)cc1C`, with 12%; and `O=C(NCCCNc1ccc([N+](=O)[O-])cc1Cl)c1ccccc1F`, with 11.2%; and `C=CCN(c1ccc(C(=O)Nc2cc(C)cc(C)c2)cc1)S(C)(=O)=O`, with 12.7% (active).
In the case of `CN1CCN(CCNC(=O)Nc2ccccc2[N+](=O)[O-])CC1`, the max response is -3.83%.
Regarding `CC(C)n1c(=O)c(C=Nc2ccc(Br)cc2)c(O)n(Cc2ccco2)c1=O`, the max response is -2.65%.
Then `Cc1ccc(N(C(=O)C(F)(F)F)C(C(=O)NC2CCCCC2)c2ccncc2)cc1C` (stereo not given), with -3.75%; and `COC(=O)c1ccc(/C=N/N2C(C)CCCC2C)cc1` (stereo not given), with 32.3% (active).
Then `COc1ccccc1C(=O)N1CCNC(=O)C1CC(=O)Nc1ccc(Cl)cc1` (stereo not given), with -1.23%; and `COc1ccc(C(=O)NC2CC2)cc1OC1CCN(C/C=C/c2ccccc2)CC1`, with 2.49%; and `CC(=O)C(C)n1cnc2scc(-c3ccc(C)cc3)c2c1=O` (stereo not given), with 1.16%.
The value for `CNc1nc(Nc2ccc(C)c(Cl)c2)nc(N)c1[N+](=O)[O-]` was 32.5% (active); that for `COc1ccccc1C(=O)N/C(=C/c1ccc2c(c1)OCO2)C(=O)Nc1cccc(C(=O)O)c1` was -2.49%.
Consider `COCCCNC(=O)c1ccc2c(c1)ncn2-c1ccccc1OC`, for which the max response is 10.4%.
The value for `COc1ccc(CCN2C(=O)C(C)=C(C)C2=O)cc1OC` was 1.83%; that for `N#CCc1ccc(NC(=O)c2ccccc2C(=O)Nc2ccc(CC#N)cc2)cc1` was 21.8% (active); that for `CCOC(=O)N1CCN(C(=O)COc2ccc(Cl)cc2C)CC1` was -3.61%.
Then `COc1ccc(C(=O)Nc2ncc3c(n2)-c2ccccc2CC3)cc1`, with 1.82%; and `CC12CCC(C(=O)N(c3cccc(Cl)c3)C1=O)C2(C)C` (stereo not given), with -2.01%.
`Cc1ccc2c(c1)N(CC(=O)N1CCCC(C)C1)C(=O)CO2` (stereo not given): the max response was -3.96%.
The value for `O=C(Nc1ccc2c(c1)OCCO2)c1cnccn1` was 33%; that for `CC(Sc1nc2c([nH]c3ccccc32)c(=O)n1C)c1ccccc1` (stereo not given) was -7.36%.
Then `COc1ccc2cc(CCl)c(Cl)nc2c1`, with 27% (active); and `CC1(c2ccccc2)CC(C)(C)N(C(=O)c2cc([N+](=O)[O-])cc([N+](=O)[O-])c2)c2ccccc21` (stereo not given), with -4.42%; and `CC1=C(C(=O)OC2CCCCC2)C(c2cccnc2)n2ncnc2N1` (stereo not given), with -3.65%.
The value for `O=C(/C=C/c1ccc(Cl)c([N+](=O)[O-])c1)c1cccnc1` was 9.23%.
Consider `COC(=O)c1nn(-c2cccc(Cl)c2)ccc1=O`, for which the max response is 4.96%.
The value for `CCCC(C(=O)NC1CCCC1)N(C(=O)Cn1nnc(-c2ccc(C)o2)n1)c1cccc(O)c1` (stereo not given) was -3.39%; that for `CC(NC(=O)CSc1nc2c(cc1C#N)CN(C)CC2)c1ccccc1` (stereo not given) was -4.77%; that for `FC(F)(F)c1cccc(N/N=C/c2ccccc2)c1` was 41.1% (active).
Consider `COc1ccc(-c2c(C(C)=O)c(C)nc3sc4c(=O)n(-c5ccc(C)cc5)nnc4c23)cc1`, for which the max response was -1.79%.
The value for `COc1ccc(C(=O)CC2C(=O)N(C)C(=O)N(C)C2=O)cc1` was 4.98%.
The value for `CCCn1nnnc1NCc1ccc(CC)cc1` was 15.5%.
The value for `O=S1(=O)C=C(SCCN2CCCC2)c2ccccc21` was 4.83%; that for `O=C(O)c1ccc(S(=O)(=O)N2CCOCC2)o1` was -6.82%; that for `O=C(CSc1nc(O)c(Cc2ccccc2)c(=O)[nH]1)Nc1nc2c(s1)CCCC2` was 28% (active).
In the case of `NC(N)=Nc1nc(-c2ccccc2)c2cc(Cl)ccc2n1`, the max response was -10.2%.
Then `CC(C)C(=O)NCC(c1cccs1)S(=O)(=O)c1ccc(F)cc1` (stereo not given), with -4.81%; and `CC(O)c1ccc(OCCN(C)c2ccccn2)cc1` (stereo not given), with 55.9% (active); and `CC(C)(C)NC(=O)c1cc(NC(=O)c2ccco2)cc(NC(=O)c2ccco2)c1`, with -2.77%.
The value for `CCOc1ccc(OCC(=O)Nc2c3c(nn2C(C)(C)C)CS(=O)(=O)C3)cc1` was 0.307%; that for `COc1ccc(-c2nc3n(c2Br)CCC3)cc1` was 45.3% (active); that for `COc1ccc(-c2cc(C(=O)NCc3ccco3)no2)cc1OC` was 8.2%.
For the compound `COc1ccc(-c2cc3ccc(OCc4nn[nH]n4)cc3oc2=O)cc1`, the max response is 2.53%.
Take `S=c1[nH]nc(-c2cccnc2)n1/N=C/C(Cl)=C\c1ccccc1`: the max response is -2.93%.
Then `COc1ccc(NC(=O)CCN2C(=O)/C(=C/c3ccc4c(c3)OCO4)SC2=S)cc1`, with -1.34%; and `O=C(NC(=O)c1ccccc1)Nc1ccccc1O`, with 38.7% (active); and `O=C1CCCN2N=C(SCC(=O)Nc3ccc(Br)cc3)SC2=N1`, with 7.4%.
For the compound `CCC1C/C(=C/c2cccs2)C(=O)/C(=C/c2cccs2)C1` (stereo not given), the max response was -1.72%.
Then `CC(CCc1ccccc1)NC(=O)c1ccc(Br)o1` (stereo not given), with 5.6%.
Then `Cc1csc(NC(=O)c2ccc(-c3ccc(Cl)cc3Cl)o2)n1`, with 11.3%; and `O=C(Cn1ncc(N2CCCC2)c(Br)c1=O)c1ccc(Cl)cc1`, with 21.9% (active).
The value for `COc1cccc(C(=O)Nc2nnc(S(=O)(=O)N3CCCCC3)s2)c1` was -1.34%.

The values are drawn from PubChem BioAssay AID2314 (National Center for Advancing Translational Sciences (NCATS), 2010).
